BL2 CD40 inh: CD40 pathway inhibition in BL2 cells | BL2 NF-kB luciferase reporter, CD40L-induced, 4 h | inhibition, % at 10 µM | 0.94% of 83,000 active;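 active = mean inhibition of at least 50% with a set share of replicates also reaching that level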
Large screens that a line does not name were inactive; ! = a repeat was not active; [ ] = another dose, or the depositor's remark. Only a selection was taken, and hits are over-represented in it overall.

C[C@@H]1CN([C@@H](C)CO)C(=O)c2c(c3ccccc3n2C)-c2ccccc2CO[C@@H]1CN(C)Cc1ccccc1	none
COc1cccc(S(=O)(=O)N2CC[C@@H]3[C@H](CO)Nc4ccc(-c5ccc(C#N)cc5)cc4[C@@H]32)c1	none
Cc1cc(-c2nc3ccccc3s2)ccc1N	BL2 CD40 inh 56
O=C(CN1C(=O)c2ccccc2S1(=O)=O)c1ccc2c(c1)OCCO2	BL2 CD40 inh 95
C[C@@H]1CN([C@@H](C)CO)C(=O)Cc2cc(NS(=O)(=O)c3cn(C)cn3)ccc2O[C@H]1CN(C)C(=O)NC1CCCCC1	none
COC(=O)/C=C/S(=O)(=O)c1ccc(NC(C)=O)cc1	BL2 CD40 inh 106.5
CC(C)[C@H]1COCn2nncc2CC[C@H](Cc2ccc(Cl)cc2)C(=O)N1	none
Cc1ccc(NC(=O)CNC(=O)c2cccc(Cl)c2)nc1	BL2 CD40 inh 66
CN(C)C(=O)[C@H]1[C@H](CO)[C@H]2Cn3c(ccc(-c4ccccc4)c3=O)[C@@H]1N2Cc1ccccn1	none
COC(=O)CCCNc1ncccc1[N+](=O)[O-]	none
C[C@H]1CN(C)C(=O)c2cc(NS(C)(=O)=O)ccc2O[C@@H]1CN(C)S(C)(=O)=O	none
COc1cc(CNCCc2c[nH]c3ccccc23)cc(Cl)c1OCC(N)=O	BL2 CD40 inh 46.7
CN(C)C(=O)[C@H]1[C@H](CO)[C@H]2Cn3c(ccc(C4=CCCC4)c3=O)[C@@H]1N2CCC(F)(F)F	none
COc1ccc(NS(=O)(=O)c2cccc(C(=O)NN=Cc3ccc(OC)cc3OC)c2)cc1	none
Cn1cnc([N+](=O)[O-])c1Cl	none
O=C(Cn1cnc2ccccc2c1=O)c1ccc2c(c1)OCCO2	none
O=C(C[C@@H]1C[C@@H]2c3cc(NC(=O)Nc4ccc(C(F)(F)F)cc4)ccc3O[C@@H]2[C@@H](CO)O1)NCc1cccnc1	none
C#C[C@]1(O)CC[C@H]2[C@@H]3CCc4cc(OC)ccc4[C@H]3CC[C@@]21C	none
C[C@@H]1CCCCO[C@H](CN(C)C(=O)c2ccncc2)[C@H](C)CN([C@H](C)CO)C(=O)c2cc(NC(=O)CCC(F)(F)F)ccc2O1	none
O=C(C1CCCC1)N1C[C@@H]2N[C@H](C1)C2c1ccc(-c2cccc(F)c2)cc1 (stereo partly drawn)	none
C[C@H](CO)N1C[C@H](C)[C@H](CN(C)C(=O)C2CCOCC2)Oc2ncc(C#CCc3ccccc3)cc2C1=O	BL2 CD40 inh 64[25 µM]
O=C(Nc1ccccc1N1CCOCC1)c1cnccn1	none
CCOC(=O)c1c(-c2ccc(C)o2)csc1NC(=O)CN1CCCCC1	BL2 CD40 inh 63
CC(C)c1cn(CC[C@H]2CC[C@@H](NC(=O)C3CCCCC3)[C@H](CO)O2)nn1	none
Cc1cccnc1NC(=O)c1ccc2c(c1)OCCO2	none
O=C1C[C@@H](c2ccccc2)C(=O)N[C@@H](c2ccccc2)C/C=C\C[C@H](c2ccccc2)N1	none
COCC#Cc1ccc([C@@H]2[C@@H](CO)N3C(=O)CN(C(=O)C4CCCCC4)C[C@@H]23)cc1	none
O=C(c1ccc2c(c1)OCO2)N1C[C@@H]2N[C@H](C1)C2c1ccc(/C=C/c2ccccc2)cc1 (stereo partly drawn)	none
CC(C)NC(=O)N1Cc2cc(C(=O)NC3CCC3)nc(-c3cccc(-c4cccnc4)c3)c2[C@@H]1CCO	none
CC(C)OCCCNC(=O)c1ccncc1	none
C[C@@H]1CN([C@@H](C)CO)C(=O)c2ccccc2-c2ccccc2CO[C@@H]1CN(C)Cc1ccccc1	none
O=C(Nc1nccs1)c1cc2c(s1)CCCCC2	BL2 CD40 inh 91.7
O=C(C[C@@H]1C=C[C@@H](NC(=O)Nc2ccc3c(c2)OCO3)[C@H](CO)O1)NCc1ccccc1	none
O=C(C[C@H]1C=C[C@@H](NC(=O)c2ccc3c(c2)OCO3)[C@@H](CO)O1)NC1Cc2ccccc2C1	none
O=C(NCC[C@@H]1CC[C@@H](NC(=O)c2ccncc2)[C@@H](CO)O1)Nc1ccc(Cl)cc1	none
N#C[C@H]1[C@H](c2ccc(C#Cc3ccccc3F)cc2)[C@@H](CO)N1C(=O)C1CC1	BL2 CD40 inh 50.4[25 µM]
O=C(COC(=O)CCN1C(=O)c2cccc([N+](=O)[O-])c2C1=O)NCc1ccccc1	none
CN(C)c1ccc2c(c1)[C@@H]1C[C@H](CC(=O)NCc3ccccc3F)O[C@H](CO)[C@@H]1O2	none
C[C@@H]1CN([C@H](C)CO)C(=O)c2cc(NC(=O)Nc3cccc4ccccc34)ccc2O[C@@H](C)CCCCO[C@@H]1CN(C)S(=O)(=O)c1cn(C)cn1	none
CCC(=O)N1[C@H](CO)[C@H](c2ccc(-c3ccccc3)cc2)[C@H]1CNC(=O)COC	none
Cc1ccc(-c2nc3ccccc3s2)cc1S(=O)(=O)N1CCOCC1	none
CCCNC(=O)N1[C@@H](CO)[C@@H]2c3ccccc3N(C(=O)Nc3ccccc3)C[C@@H]21	none
CC(=O)c1ccc(NC(=O)c2noc3c2CCC3)cc1	BL2 CD40 inh 58
CSc1nsc(SC)c1C(=O)O	none
CCc1csc(N2[C@H](C#N)[C@H](c3ccc(C#Cc4ccc(F)cc4)cc3)[C@H]2CO)n1	BL2 CD40 inh 77.1[25 µM]
CC(=O)Nc1cccc2c1O[C@@H](CN(C)C(=O)NC(C)C)[C@H](C)CN(C)C2=O	none

High-throughput results: PubChem BioAssay, Broad Institute
